Measurements taken from PubChem BioAssay.
Calls of active or inactive are those of the source. Unless noted, how the calls were made is not given here.

Experiments:
[1] = compound effects on lung adenocarcinoma cell viability – A549, calcein-AM fluorescence, 48 h, basal, profiling panel (AID 1162); conditions: higher = more signal; further: test concentration not given here
[2] = compound effects on differentiated 3T3-L1 adipocyte viability – cell-based, 3T3-L1 adipocytes, calcein-AM fluorescence, 48 h, basal, profiling panel (AID 1163); conditions: 3T3-L1 adipocytes viability, higher = more signal; further: test concentration not given here
[3] = compound effects on hepatocellular carcinoma cell viability – HepG2, calcein-AM fluorescence, 48 h, basal, profiling panel (AID 1164); conditions: higher = more signal; further: test concentration not given here
[4] = compound effects on multiple myeloma cell viability – MM1S, calcein-AM fluorescence, 48 h, basal, profiling panel (AID 1165); conditions: higher = more signal; further: test concentration not given here
[5] = calcein-AM signal in unstimulated myeloma cells – cell-based, calcein-AM fluorescence, 48 h, PK04 Diversity Set, profiling panel (AID 1166); conditions: RPMI8226 myeloma viability, higher = more signal;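 further: cells grown under basal conditions without added stimulus; test concentration not given here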
[6] = JC-1 mitochondrial signal, unstimulated HepG2 cells – cell-based, JC-1 fluorescence, 24 h, 100 nL compound, profiling panel (AID 1167); conditions: HepG2 mitochondrial potential, higher = more signal; further: test concentration not given here
[7] = JC-1 mitochondrial signal, unstimulated adipocytes – cell-based, JC-1 fluorescence, 3T3-L1 adipocytes, 24 h, 100 nL compound, profiling panel (AID 1168); conditions: JC-1 mitochondrial fluorescence, higher = more signal, called active from +8 up or from −8 down; further: test concentration not given here
[8] = JC-1 mitochondrial signal, unstimulated myeloma cells – cell-based, JC-1 fluorescence, RPMI8226, 24 h, 100 nL compound, profiling panel (AID 1169); conditions: JC-1 mitochondrial potential fluorescence, higher = more signal; further: test concentration not given here
[9] = JC-1 mitochondrial signal, unstimulated MM1S myeloma – cell-based, JC-1 fluorescence, 24 h, 100 nL compound, profiling panel (AID 1170); conditions: MM1S mitochondrial potential, higher = more signal; further: test concentration not given here
[10] = resazurin metabolic signal in A549 cells – cell-based, resazurin fluorescence, 24 h, PK04 Diversity Set, profiling panel (AID 1171); conditions: A549 viability, higher = more signal, called active from +8 up or from −8 down; further: test concentration not given here
[11] = resazurin metabolic signal in HepG2 cells – cell-based, resazurin fluorescence, 24 h, PK04 Diversity Set, profiling panel (AID 1172); conditions: HepG2 viability, higher = more signal; further: test concentration not given here
[12] = budding yeast growth changes without added modifier – OD600, strain BY4716, 24 h, basal condition, primary screen (AID 1173); conditions: S. cerevisiae BY4716 growth, OD600, 24 h; higher = more signal, called active from +8 up or from −8 down
[13] = viability profiling in MM1S myeloma cells – cell-based, resazurin fluorescence, basal, 24 h, PK04 Diversity Set, profiling panel (AID 1174); conditions: higher = more signal, called active from +8 up or from −8 down; further: test concentration not given here
[14] = target: Dihydroorotate dehydrogenase (quinone), mitochondrial (Plasmodium falciparum (isolate 3D7)) (UniProt Q08210); experiment: inhibition of P. falciparum DHODH – biochemical, C-terminal His tag, absorbance 600 nm, primary screen (AID 1175); conditions: PfDHODH enzyme, DCIP absorbance 600 nm; higher = more signal, called active from +8 up or from −8 down;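 further: recombinant parasite enzyme with a five histidine tag at its C terminus; test concentration not given here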
[15] = inhibition of PAO1 biofilm formation – strain PAO1, LB-PBS medium, absorbance 600 nm, primary screen (AID 1176); further: test concentration not given here; conditions: P. aeruginosa PAO1 growth/biofilm, A600, 12 h; higher = more signal
[16] = growth modulation of vineyard yeast isolate – strain RM11-1a, OD600, basal, 24 h, primary screen (AID 1177);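 further: cultures grown under basal conditions with no added stressor; test concentration not given here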; conditions: S. cerevisiae RM11-1a growth, OD600, 24 h; higher = more signal, called active from +8 up or from −8 down
[17] = growth of efflux-deficient E. coli DRC39 – strain DRC39, OD650, 24 h, E. coli filamentation inducers, primary screen (AID 1178);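 further: growth measured as culture turbidity by optical density at 650 nm; test concentration not given here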; conditions: E. coli DRC39 acrAB, higher = more signal, called active from +8 up or from −8 down
[18] = growth of efflux-deficient E. coli DRC39 – strain DRC39, OD650, 48 h, E. coli filamentation inducers, primary screen (AID 1179);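 further: screen aims at cell division blockers that make cells filament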; conditions: E. coli DRC39 delta-acrAB growth, higher = more signal, called active from +8 up or from −8 down
[19] = viability profiling in RPMI8226 myeloma cells – cell-based, resazurin fluorescence, basal, 24 h, PK04 Diversity Set, profiling panel (AID 1180); conditions: higher = more signal;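 further: RPMI8826 multiple myeloma cell line at 5000 cells per well; test concentration not given here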
[20] = target: E3 ubiquitin-protein ligase XIAP (Homo sapiens) (UniProt P98170); experiment: small molecules binding XIAP protein – biophysical, small-molecule microarray, fluorescence 635 nm, primary screen (AID 1181); conditions: higher = more signal;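 further: score merges 667 nm emission and signal to noise over triplicate slides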
E3 ubiquitin-protein ligase XIAP (Homo sapiens), sequence (P98170 whole entry, looked up): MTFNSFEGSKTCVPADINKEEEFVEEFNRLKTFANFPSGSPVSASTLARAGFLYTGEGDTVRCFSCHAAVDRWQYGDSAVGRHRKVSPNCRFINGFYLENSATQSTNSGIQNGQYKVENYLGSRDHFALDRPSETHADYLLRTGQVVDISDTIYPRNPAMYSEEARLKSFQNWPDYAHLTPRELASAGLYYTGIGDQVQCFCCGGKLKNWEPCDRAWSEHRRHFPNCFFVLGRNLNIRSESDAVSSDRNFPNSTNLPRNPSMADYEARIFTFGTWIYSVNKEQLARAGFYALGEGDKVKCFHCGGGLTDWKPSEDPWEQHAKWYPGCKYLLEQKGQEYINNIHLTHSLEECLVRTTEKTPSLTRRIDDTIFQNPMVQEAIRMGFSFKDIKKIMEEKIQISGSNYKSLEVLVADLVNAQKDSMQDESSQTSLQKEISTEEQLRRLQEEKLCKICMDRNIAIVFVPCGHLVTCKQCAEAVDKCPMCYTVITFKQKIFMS

Dihydroorotate dehydrogenase (quinone), mitochondrial (Plasmodium falciparum (isolate 3D7)), sequence (Q08210 whole entry, looked up): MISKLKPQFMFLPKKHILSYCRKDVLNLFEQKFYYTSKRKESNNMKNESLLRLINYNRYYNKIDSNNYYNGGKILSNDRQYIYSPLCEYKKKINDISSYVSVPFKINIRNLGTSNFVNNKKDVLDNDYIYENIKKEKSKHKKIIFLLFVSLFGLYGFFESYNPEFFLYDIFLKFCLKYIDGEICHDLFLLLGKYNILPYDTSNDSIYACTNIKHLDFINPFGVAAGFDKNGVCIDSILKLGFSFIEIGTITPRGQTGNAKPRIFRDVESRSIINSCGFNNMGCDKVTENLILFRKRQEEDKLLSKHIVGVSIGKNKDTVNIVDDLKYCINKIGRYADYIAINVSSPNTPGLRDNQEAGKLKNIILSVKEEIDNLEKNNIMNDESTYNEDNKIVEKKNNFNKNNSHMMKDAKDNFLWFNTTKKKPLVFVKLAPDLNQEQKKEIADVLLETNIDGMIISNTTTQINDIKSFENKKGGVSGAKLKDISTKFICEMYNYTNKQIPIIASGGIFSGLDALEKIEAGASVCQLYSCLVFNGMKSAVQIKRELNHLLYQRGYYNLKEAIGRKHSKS

SMILES | z-score [1] | z-score [2] | z-score [3] | z-score [4] | z-score [5] | z-score [6] | z-score [7] | z-score [8] | z-score [9] | z-score [10] | z-score [11] | z-score [12] | z-score [13] | composite z-score [14] | z-score [15] | z-score [16] | z-score [17] | z-score [18] | z-score [19] | composite z-score [20]
CC(C)(C)N1C(=O)[C@H]2[C@H]3[C@H](O)[C@H](O)CC(=O)[C@H]3CC[C@H]2C1=O | -0.568 | 0.372 | 0.258 | -1 | -0.27 | 0.192 | -0.445 (inactive) | 0.651 | -0.512 | -0.644 (inactive) | -0.915 | -0.573 (inactive) | 0.319 (inactive) | 0.236 (inactive) | -0.908 (inactive) | 0.143 (inactive) | -0.403 (inactive) | -0.738 (inactive) | -0.383 | -0.0378
CCOC(=O)[C@H](CC(C)C)NC(=O)CCC1CC(OC(=O)NCc2cccc3ccccc23)CC2(CCCC(COC(=O)NCc3ccncc3)O2)O1 (stereo not given in full) | 0.357 | -0.0315 | -0.215 | -3.43 | -1.8 | 0.991 | 0.666 (inactive) | -0.12 | -1.14 | 0.645 (inactive) | -0.232 | -0.101 (inactive) | 0.192 (inactive) | 0.0964 (inactive) | 0.368 (inactive) | 0.559 (inactive) | 1.1 (inactive) | 0.399 (inactive) | -0.404 | -0.105
COc1ccc(COC(=O)NN=C2C[C@@H](O)[C@@H](O)[C@@H]3[C@@H]4C(=O)N(c5ccc(F)cc5F)C(=O)[C@@H]4CC[C@H]23)cc1 | 0.0819 | 0.232 | -1.01 | 0.698 | -0.887 | 0.361 | -0.982 (inactive) | -0.112 | -1.07 | 0.764 (inactive) | -0.238 | -0.291 (inactive) | 0.317 (inactive) | 0.0067 (inactive) | 0.307 (inactive) | -0.461 (inactive) | -0.0692 (inactive) | 0.138 (inactive) | 0.643 | 0.0674
O=C1C[C@@H](O)[C@@H](O)[C@@H]2[C@@H]3C(=O)N(c4cccc(Oc5ccccc5)c4)C(=O)[C@@H]3CC[C@H]12 | -0.0402 | -0.231 | 0.0658 | 0.258 | -0.0527 | -0.101 | -1.02 (inactive) | -0.308 | 0.258 | 0.16 (inactive) | 0.0515 | 0.251 (inactive) | 0.0257 (inactive) | 0.0371 (inactive) | -0.601 (inactive) | 0.132 (inactive) | -0.539 (inactive) | -0.389 (inactive) | 0.0381 | -0.0448
COC(=O)[C@H]1[C@@H](O)[C@@]2(O)c3ccccc3O[C@@]2(c2ccccc2)[C@@H]1c1ccccc1 | -0.895 | -0.535 | -2.85 | -2.81 | -3.1 | -1.85 | -0.144 (inactive) | -0.231 | -0.341 | -0.146 (inactive) | -0.314 | 0.358 (inactive) | -0.683 (inactive) | 0.154 (inactive) | -0.175 (inactive) | 0.653 (inactive) | -0.306 (inactive) | -0.446 (inactive) | -0.857 | -0.173
O=C(NN=C1C[C@@H](O)[C@@H](O)[C@@H]2[C@@H]3C(=O)N(Cc4ccccc4)C(=O)[C@@H]3CC[C@@H]12)OCc1ccccc1 | 0.272 | -0.201 | -0.258 | 0.372 | 0.582 | 1.23 | 0.806 (inactive) | -0.37 | -1.53 | -0.534 (inactive) | 0.348 | -1.17 (inactive) | 0.0873 (inactive) | -1.65 (inactive) | 0.352 (inactive) | -0.139 (inactive) | 0.851 (inactive) | 0.279 (inactive) | 0.131 | -0.0344
O=C1C[C@@H](O)[C@@H](O)[C@@H]2[C@@H]3C(=O)N(Cc4ccccc4)C(=O)[C@@H]3CC[C@@H]12 | 0.249 | -0.118 | 0.208 | 0.0158 | -0.499 | -0.229 | 0.377 (inactive) | 0.139 | 0.431 | 1.11 (inactive) | 0.568 | 0.178 (inactive) | 0.144 (inactive) | 0.378 (inactive) | -0.425 (inactive) | 0.0564 (inactive) | -0.7 (inactive) | -0.564 (inactive) | 0.112 | 0.126
CCOC(=O)[C@H](Cc1ccccc1)NC(=O)CCC1CC(OC(=O)NCc2cccc3ccccc23)CC2(CCCC(COC(=O)NCCC(C)C)O2)O1 (stereo not given in full) | 0.509 | -0.0617 | -0.166 | 0.389 | 0.302 | -0.433 | -0.133 (inactive) | -0.758 | -0.121 | 1.32 (inactive) | 1.15 | -1.07 (inactive) | 1.3 (inactive) | -0.619 (inactive) | 0.238 (inactive) | -0.886 (inactive) | -0.427 (inactive) | 0.319 (inactive) | 1.82 | 0.0867
CC(C)CON=C1C[C@@H](O)[C@@H](O)[C@@H]2[C@@H]3C(=O)N(c4ccc(F)cc4F)C(=O)[C@@H]3CC[C@H]12 | 0.0042 | -0.934 | -0.222 | 0.597 | -0.567 | 0.861 | -0.131 (inactive) | 0.541 | -1 | 0.495 (inactive) | 0.806 | -0.406 (inactive) | 0.686 (inactive) | -0.223 (inactive) | 0.246 (inactive) | -0.554 (inactive) | 0.404 (inactive) | -0.382 (inactive) | 0.17 | -0.138
